Here are results for one compound from ChEMBL document CHEMBL1961873, “Compounds: GSK PKIS; Assays: Nanosyn kinase panel” (2012).

SMILES strings stand for the structures.

Test [1] addresses Protein kinase C gamma type (Homo sapiens) (UniProt P05129). To be noted: at 1 µM.
Test [2] deals with T1, Protein kinase C iota type (Homo sapiens) (UniProt P41743).
T1 sequence (whole entry): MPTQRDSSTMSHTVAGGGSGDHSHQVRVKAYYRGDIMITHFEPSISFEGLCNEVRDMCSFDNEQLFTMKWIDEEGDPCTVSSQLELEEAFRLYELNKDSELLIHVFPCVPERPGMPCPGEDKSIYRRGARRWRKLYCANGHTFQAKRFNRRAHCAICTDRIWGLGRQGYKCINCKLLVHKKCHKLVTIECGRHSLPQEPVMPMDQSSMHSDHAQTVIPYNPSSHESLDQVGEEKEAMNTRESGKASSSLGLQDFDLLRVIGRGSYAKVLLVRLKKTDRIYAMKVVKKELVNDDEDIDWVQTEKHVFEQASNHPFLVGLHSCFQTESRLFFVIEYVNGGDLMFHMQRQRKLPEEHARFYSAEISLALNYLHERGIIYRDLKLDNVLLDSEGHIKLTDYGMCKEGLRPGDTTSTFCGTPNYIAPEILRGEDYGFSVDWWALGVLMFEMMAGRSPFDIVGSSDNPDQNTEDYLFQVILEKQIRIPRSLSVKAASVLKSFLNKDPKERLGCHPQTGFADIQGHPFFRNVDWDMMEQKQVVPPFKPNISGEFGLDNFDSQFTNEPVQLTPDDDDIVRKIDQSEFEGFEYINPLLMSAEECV
The following applies: at 0.1 µM.

For test [3], the target named is T1, Protein kinase C iota type (Homo sapiens). The following applies: at 1 µM.
Test [4] has as its target Protein kinase C theta type (Homo sapiens) (UniProt Q04759). The following applies: at 0.1 µM.
Test [5] has the same target. To be noted: at 1 µM.
For test [6], the target named is Protein kinase C beta type (Homo sapiens) (UniProt P05771). To be noted: at 0.1 µM.
Sequence of Protein kinase C beta type (Homo sapiens) (P05771 2-671 limits assumed): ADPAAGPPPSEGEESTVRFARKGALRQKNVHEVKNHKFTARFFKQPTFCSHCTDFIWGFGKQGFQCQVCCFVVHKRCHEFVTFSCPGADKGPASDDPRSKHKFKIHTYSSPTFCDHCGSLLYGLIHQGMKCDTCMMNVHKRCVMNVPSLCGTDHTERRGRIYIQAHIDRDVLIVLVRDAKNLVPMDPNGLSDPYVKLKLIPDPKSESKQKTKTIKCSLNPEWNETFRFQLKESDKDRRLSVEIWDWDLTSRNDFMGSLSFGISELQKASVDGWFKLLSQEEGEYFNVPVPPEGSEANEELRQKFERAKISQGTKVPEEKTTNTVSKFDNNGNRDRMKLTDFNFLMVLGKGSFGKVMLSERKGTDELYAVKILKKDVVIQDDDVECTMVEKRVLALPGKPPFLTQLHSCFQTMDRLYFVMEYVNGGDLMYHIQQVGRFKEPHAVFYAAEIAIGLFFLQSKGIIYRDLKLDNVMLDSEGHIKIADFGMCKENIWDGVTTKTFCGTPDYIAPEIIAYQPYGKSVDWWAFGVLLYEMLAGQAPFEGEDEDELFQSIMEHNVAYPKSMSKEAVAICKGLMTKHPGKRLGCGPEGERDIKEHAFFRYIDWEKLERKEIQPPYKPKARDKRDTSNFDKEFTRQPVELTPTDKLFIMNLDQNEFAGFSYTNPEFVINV
For test [7] the target is unchanged. The following applies: at 1 µM.
Test [8] addresses T2, Serine/threonine-protein kinase D1 (Homo sapiens) (UniProt Q15139).
T2 sequence (whole entry): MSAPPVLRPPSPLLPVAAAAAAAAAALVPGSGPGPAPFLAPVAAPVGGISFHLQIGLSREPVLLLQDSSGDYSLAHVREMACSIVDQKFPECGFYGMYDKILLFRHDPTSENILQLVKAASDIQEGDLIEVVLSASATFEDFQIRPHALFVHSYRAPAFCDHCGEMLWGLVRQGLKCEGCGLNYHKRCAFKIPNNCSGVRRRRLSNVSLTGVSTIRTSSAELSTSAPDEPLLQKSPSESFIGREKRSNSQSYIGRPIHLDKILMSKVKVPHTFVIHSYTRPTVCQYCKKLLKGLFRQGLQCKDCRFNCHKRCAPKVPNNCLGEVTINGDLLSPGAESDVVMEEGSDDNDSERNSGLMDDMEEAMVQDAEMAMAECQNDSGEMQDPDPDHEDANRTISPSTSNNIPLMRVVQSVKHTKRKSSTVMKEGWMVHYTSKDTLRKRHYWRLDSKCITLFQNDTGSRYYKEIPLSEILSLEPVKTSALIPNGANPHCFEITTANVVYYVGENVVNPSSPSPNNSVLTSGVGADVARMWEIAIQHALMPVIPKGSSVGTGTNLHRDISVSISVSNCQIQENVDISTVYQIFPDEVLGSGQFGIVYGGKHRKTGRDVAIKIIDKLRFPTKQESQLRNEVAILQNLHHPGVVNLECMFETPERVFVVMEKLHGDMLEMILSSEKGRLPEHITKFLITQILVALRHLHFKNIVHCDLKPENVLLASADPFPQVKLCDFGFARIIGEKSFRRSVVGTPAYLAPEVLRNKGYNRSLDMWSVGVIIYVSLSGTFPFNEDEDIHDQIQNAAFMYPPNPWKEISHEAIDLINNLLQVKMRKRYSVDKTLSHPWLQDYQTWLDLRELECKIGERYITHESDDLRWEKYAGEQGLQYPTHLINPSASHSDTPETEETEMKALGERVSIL
The following applies: at 0.1 µM.

The target of test [9] is T2, Serine/threonine-protein kinase D1 (Homo sapiens). The following applies: at 1 µM.
In test [10] the target is T3, Serine/threonine-protein kinase D2 (Homo sapiens) (UniProt Q9BZL6).
T3 sequence (whole entry): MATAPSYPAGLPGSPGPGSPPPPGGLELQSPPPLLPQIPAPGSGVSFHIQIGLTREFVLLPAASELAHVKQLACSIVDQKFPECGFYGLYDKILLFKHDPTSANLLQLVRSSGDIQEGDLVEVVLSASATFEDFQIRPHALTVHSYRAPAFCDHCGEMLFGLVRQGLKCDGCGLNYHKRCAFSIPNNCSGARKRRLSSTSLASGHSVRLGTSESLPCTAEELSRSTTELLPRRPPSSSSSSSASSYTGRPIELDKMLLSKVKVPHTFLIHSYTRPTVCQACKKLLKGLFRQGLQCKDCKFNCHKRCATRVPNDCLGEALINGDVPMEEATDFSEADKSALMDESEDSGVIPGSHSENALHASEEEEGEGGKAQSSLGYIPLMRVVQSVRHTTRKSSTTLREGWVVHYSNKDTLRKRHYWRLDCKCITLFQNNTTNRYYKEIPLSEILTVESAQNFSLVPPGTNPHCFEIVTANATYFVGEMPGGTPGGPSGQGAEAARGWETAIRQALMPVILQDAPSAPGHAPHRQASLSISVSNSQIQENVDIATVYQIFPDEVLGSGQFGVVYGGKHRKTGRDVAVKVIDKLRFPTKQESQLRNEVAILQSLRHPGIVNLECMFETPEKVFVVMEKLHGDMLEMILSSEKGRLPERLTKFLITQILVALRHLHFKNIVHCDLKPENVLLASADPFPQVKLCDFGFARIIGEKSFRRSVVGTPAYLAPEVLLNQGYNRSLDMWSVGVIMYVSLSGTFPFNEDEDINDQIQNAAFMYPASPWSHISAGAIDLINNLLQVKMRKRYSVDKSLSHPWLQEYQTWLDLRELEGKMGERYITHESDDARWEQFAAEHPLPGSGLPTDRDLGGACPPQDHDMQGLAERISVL
To be noted: at 0.1 µM.

The target in test [11] is T3, Serine/threonine-protein kinase D2 (Homo sapiens). To be noted: at 1 µM.
Test [12] addresses T4, Serine/threonine-protein kinase D3 (Homo sapiens) (UniProt O94806).
T4 sequence (whole entry): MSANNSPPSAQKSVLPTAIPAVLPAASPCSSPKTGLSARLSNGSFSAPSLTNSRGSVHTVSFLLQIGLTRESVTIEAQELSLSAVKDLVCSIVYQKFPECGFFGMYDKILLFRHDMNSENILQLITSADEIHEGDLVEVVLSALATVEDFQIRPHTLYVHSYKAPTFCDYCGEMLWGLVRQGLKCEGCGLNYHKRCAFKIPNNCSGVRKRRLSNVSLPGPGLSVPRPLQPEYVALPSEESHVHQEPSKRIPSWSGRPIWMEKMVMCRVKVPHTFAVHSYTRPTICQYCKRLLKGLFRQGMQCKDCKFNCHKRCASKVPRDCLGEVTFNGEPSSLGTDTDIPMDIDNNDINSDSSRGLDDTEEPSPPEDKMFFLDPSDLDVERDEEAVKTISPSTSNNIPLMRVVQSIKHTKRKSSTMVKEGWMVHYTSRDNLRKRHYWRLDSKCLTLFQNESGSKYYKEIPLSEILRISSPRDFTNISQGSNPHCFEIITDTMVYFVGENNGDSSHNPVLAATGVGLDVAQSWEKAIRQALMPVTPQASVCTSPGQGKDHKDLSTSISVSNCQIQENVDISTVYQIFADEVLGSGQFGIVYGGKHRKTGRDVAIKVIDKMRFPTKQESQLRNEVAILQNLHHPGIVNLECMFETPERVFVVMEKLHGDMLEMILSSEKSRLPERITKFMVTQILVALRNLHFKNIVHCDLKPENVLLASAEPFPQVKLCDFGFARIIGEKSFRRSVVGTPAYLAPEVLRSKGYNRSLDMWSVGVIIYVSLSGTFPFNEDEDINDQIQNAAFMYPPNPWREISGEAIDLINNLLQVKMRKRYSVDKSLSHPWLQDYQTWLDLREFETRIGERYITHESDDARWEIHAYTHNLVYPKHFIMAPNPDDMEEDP
The following applies: at 0.1 µM.

Test [13] concerns the target T4, Serine/threonine-protein kinase D3 (Homo sapiens). The following applies: at 1 µM.
Test [14] addresses T5, cGMP-dependent protein kinase 1 (Homo sapiens) (UniProt Q13976).
T5 sequence (whole entry): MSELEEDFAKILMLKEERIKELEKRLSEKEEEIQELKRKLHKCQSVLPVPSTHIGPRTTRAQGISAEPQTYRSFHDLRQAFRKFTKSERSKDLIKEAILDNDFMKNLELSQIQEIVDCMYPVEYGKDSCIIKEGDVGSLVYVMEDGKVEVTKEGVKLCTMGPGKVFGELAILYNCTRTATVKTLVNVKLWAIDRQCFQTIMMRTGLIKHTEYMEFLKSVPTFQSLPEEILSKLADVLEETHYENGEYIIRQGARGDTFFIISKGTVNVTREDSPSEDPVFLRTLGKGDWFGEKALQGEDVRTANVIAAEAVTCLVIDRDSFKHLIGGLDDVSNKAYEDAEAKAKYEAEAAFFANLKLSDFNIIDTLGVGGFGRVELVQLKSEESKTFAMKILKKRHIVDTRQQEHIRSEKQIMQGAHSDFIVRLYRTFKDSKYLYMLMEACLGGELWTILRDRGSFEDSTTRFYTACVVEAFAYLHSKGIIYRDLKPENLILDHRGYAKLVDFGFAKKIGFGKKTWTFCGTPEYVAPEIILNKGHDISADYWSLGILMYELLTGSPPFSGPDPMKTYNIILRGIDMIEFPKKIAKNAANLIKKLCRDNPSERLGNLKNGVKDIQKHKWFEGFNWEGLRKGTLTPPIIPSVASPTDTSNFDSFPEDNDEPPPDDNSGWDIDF
To be noted: at 0.1 µM.

Test [15] concerns the target T5, cGMP-dependent protein kinase 1 (Homo sapiens). The following applies: at 1 µM.
Test [16] deals with T6, cGMP-dependent protein kinase 2 (Homo sapiens) (UniProt Q13237).
T6 sequence (whole entry): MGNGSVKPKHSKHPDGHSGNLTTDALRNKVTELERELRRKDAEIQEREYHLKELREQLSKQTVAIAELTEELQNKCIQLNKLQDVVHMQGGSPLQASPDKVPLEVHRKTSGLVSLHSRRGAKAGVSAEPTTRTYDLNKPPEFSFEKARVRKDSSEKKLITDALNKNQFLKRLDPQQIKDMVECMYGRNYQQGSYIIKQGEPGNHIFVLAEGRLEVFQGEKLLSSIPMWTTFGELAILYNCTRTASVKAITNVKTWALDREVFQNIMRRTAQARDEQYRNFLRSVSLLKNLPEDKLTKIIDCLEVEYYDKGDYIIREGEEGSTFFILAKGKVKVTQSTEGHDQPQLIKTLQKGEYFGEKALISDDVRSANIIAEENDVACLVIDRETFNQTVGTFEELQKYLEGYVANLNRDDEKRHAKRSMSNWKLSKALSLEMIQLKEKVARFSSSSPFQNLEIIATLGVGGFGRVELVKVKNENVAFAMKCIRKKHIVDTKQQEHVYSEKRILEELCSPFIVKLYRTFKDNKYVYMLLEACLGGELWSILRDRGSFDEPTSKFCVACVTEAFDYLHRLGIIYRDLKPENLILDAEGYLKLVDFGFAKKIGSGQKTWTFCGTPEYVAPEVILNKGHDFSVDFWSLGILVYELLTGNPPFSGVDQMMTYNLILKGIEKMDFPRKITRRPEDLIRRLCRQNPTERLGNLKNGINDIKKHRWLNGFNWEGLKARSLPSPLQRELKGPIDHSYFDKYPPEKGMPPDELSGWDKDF
The following applies: at 0.1 µM.

The target of test [17] is T6, cGMP-dependent protein kinase 2 (Homo sapiens). To be noted: at 1 µM.
The target of test [18] is T7, cAMP-dependent protein kinase catalytic subunit PRKX (Homo sapiens) (UniProt P51817).
T7 sequence (whole entry): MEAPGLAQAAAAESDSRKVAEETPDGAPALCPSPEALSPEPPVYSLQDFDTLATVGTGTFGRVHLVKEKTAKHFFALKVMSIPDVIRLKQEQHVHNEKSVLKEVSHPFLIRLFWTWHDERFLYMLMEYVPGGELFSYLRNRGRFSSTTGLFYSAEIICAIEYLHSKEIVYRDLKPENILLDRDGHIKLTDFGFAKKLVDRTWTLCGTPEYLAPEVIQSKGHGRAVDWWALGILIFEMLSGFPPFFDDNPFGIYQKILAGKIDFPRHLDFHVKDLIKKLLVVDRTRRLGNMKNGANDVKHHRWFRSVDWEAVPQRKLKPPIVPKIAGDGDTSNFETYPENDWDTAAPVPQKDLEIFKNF
To be noted: at 0.1 µM.

In test [19] the target is T7, cAMP-dependent protein kinase catalytic subunit PRKX (Homo sapiens). The following applies: at 1 µM.
In test [20] the target is Rho-associated protein kinase 1 (Homo sapiens) (UniProt Q13464). The following applies: at 0.1 µM.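 Note: values are mean percent inhibition of ROCK1.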
Sequence of Rho-associated protein kinase 1 (Homo sapiens) (Q13464 2-1354 limits assumed): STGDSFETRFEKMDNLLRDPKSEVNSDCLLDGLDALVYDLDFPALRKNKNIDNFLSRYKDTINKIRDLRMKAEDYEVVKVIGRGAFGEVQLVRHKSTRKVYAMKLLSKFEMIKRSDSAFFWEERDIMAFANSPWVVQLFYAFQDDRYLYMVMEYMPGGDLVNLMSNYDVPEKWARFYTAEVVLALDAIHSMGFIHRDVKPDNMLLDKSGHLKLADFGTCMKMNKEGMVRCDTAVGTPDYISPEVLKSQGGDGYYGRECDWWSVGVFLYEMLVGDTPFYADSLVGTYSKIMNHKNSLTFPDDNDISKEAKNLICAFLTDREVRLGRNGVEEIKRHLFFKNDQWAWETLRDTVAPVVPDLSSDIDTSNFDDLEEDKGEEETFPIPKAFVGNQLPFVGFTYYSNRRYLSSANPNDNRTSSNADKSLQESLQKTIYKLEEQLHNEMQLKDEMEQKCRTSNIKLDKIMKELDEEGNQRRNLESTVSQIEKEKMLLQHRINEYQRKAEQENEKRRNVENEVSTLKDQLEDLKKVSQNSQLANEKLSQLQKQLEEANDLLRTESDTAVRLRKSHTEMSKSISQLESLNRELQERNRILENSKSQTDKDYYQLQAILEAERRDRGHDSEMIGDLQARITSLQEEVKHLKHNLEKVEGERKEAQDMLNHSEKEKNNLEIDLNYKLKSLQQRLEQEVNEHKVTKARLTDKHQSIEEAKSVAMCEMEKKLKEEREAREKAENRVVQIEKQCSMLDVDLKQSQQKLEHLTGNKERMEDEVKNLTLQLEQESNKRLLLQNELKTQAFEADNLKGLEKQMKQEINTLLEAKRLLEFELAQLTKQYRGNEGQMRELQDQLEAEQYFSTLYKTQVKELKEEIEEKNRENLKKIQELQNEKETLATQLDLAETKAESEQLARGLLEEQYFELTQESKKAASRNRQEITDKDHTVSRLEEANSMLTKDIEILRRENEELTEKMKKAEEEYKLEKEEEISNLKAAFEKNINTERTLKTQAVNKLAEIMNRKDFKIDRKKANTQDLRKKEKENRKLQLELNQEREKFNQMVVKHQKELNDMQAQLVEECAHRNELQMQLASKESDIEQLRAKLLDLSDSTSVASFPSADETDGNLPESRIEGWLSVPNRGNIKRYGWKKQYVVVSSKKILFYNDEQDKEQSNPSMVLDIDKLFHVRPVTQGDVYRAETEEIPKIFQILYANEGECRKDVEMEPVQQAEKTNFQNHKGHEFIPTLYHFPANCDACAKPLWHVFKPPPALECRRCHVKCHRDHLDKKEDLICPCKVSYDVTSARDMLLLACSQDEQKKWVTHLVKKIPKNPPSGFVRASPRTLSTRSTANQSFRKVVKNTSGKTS

Sequence of Protein kinase C theta type (Homo sapiens) (Q04759 whole entry, looked up): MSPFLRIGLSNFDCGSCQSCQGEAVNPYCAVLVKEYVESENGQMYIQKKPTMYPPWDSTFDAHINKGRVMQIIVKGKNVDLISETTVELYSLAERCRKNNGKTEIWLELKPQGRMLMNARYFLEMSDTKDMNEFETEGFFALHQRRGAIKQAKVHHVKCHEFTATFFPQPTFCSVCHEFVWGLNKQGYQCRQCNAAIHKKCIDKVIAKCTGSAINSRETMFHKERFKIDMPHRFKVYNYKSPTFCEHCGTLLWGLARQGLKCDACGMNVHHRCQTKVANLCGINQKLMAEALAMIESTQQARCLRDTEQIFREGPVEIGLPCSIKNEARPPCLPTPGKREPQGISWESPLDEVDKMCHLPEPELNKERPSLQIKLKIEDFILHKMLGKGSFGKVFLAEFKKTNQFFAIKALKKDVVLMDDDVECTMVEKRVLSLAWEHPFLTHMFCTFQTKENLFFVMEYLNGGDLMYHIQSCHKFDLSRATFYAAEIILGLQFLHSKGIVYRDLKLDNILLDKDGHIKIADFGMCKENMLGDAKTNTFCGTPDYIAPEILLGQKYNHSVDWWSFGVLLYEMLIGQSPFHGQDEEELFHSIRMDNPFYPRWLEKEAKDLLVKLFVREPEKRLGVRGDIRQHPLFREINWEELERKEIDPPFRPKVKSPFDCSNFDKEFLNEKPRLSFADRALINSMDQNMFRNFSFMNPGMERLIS

Turning to `Clc1ccc(-c2nn3ncccc3c2-c2ccnc(Nc3ccccc3)n2)cc1`, the inhibition in test [1] was -1.39%; in [2], 0.23%; in test [3], 0.46%; in [4], 0.91%; in test [5], -0.72%; in test [6] it was -0.06%. The inhibition in test [7] is 3.99%; in test [8] it was 1.65%; in test [9] it was 2.76%; in test [10] it was 1.23%; in test [11], 2.67%; in test [12], 1.78%. Also, the inhibition in [13] worked out at 4.14%; in test [14], 3.3%; in test [15], 5.54%; in [16], 1.46%; in test [17], 3.41%; in test [18] it was 2.16%. Also, the inhibition in test [19] amounted to 2.02%; in test [20], 2.28%.

For orientation: inhibition means the change of the read-out against control, counted positive when it falls.
